# Compound activity as filed in PubChem.
# In the library only some 4.1% were active in any assay of this set; here they are far more common.
# hgDAF12 agonist: agonists of H. glycines DAF-12 nuclear receptor; HEK293 GAL4-hgDAF12 UAS-luciferase reporter, agonist luminescence; normalized to butyrate control; activation, % at 6.8 µM; actives 1.8% (n = 370,000); AID 687014;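 active = activation above a cutoff set at the mean of all screened compounds plus 3 SD, cut at about 10% in these data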;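 note: 0% = DMSO wells and 100% = sodium butyrate wells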
# ssDAF12 agonist: S. stercoralis DAF-12 activation, primary screen. HEK293 ssDAF-12/GRIP1 lit1-tk-luc reporter, luminescence; % of 3 µM dafachronic acid response. activation, % at 6.8 µM. actives 1% (n = 370,000). AID 652126;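 active = activation above the mean over all tested compounds plus 3 SD, cut at about 0.9% in these data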;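 note: 0% = DMSO-only wells and 100% = 3 µM delta7-dafachronic acid wells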
# DAX1 inh-1: blocks DAX1 repression of SF-1 activated StAR promoter | HEK293T StAR-luciferase reporter, SF-1/DAX-1 repression relief | actives 1.1% (n = 370,000) | inhibition, % at 6.8 µM;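 active = inhibition above the mean over all tested compounds plus 3 SD, cut at about 3.6% in these data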;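 note: 0% = DAX-1 cells with DMSO and 100% = cells lacking DAX-1 with DMSO; higher inhibition means more luminescence from relief of DAX-1 repression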
# hcDAF-12 act: activates DAF-12 receptor from parasite H. contortus. HEK293 hcDAF-12 lit1-tk-luc reporter, luminescence; 0% DMSO, 100% Δ7-dafachronic acid. activation, % at 6.8 µM. actives 1.4% (n = 370,000). AID 652067;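 active = activation above the mean of all tested compounds plus 3 SD, cut at about 5.5% in these data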;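 note: 100% = response to 3 µM Δ7-dafachronic acid high control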
# DAX1 inh-2: NR0B1 (DAX1) inhibition | P51843 | HEK293 Gal4-DAX1 luciferase reporter, luminescence | inhibition, % at 6.75 µM | actives 0.99% (n = 340,000);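 active = inhibition above the mean over all tested compounds plus 3 SD, cut at about 4.2% in these data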;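 note: 0% = DAX1-transfected cells with DMSO and 100% = empty-vector control cells with DMSO; inhibition shows as a rise in luminescence from relieved DAX1 repression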
# Target sequence (P51843 207-470 limits assumed): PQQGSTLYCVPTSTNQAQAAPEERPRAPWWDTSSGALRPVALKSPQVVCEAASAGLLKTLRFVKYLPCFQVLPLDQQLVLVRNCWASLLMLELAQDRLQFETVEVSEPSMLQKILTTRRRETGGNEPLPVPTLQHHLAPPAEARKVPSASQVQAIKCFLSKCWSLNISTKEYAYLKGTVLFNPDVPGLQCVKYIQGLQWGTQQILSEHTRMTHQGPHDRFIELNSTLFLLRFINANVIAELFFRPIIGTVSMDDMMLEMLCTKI
# LXR ag: counter-screen for hcDAF-12 agonists: agonists of human LXR-beta. shares compounds with hcDAF-12 act. HEK293 Gal4-LXR tk-luc reporter, luminescence, 24 h; normalized: DMSO 0%, positive control 100%. activation, % at 6.8 µM. 3,400 tested, under 10 active;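 active = mean percent activation of the reporter above a cutoff set as the average over tested compounds plus their standard deviation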
# hcDAF12 ag: hcDAF-12 agonism, confirmation assay; HEK293 hcDAF-12 lit1-tk-luc reporter, luminescence; % of Δ7-dafachronic acid response; shares compounds with hcDAF-12 act; actives 61% (n = 3,400); activation, % at 6.8 µM;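 active = mean activation across triplicate tests above the threshold derived from the earlier primary screen, cut at about 5.5% in these data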;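 note: 0% = DMSO only wells and 100% = 3 µM Δ7-dafachronic acid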
# hgDAF12 ag: confirmation of H. glycines DAF-12 agonists; shares compounds with hgDAF12 agonist; HEK293 GAL4-hgDAF12 luciferase reporter, agonist mode; percent of butyrate response; activation, % at 6.8 µM; AID 743050; actives 80% (n = 3,300);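 active = mean activation over triplicate wells above the hit cutoff derived from the earlier primary screen, cut at about 11% in these data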;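 note: 0% = DMSO low control and 100% = 2 mM sodium butyrate high control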
# LXRb DAF12 ctr: LXR-beta agonism as DAF-12 counter-screen; activation, % at 6.8 µM; 3,300 tested, under 10 active; shares compounds with hgDAF12 agonist; AID 743051; HEK293 Gal4-LXR luciferase reporter, 24 h;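 active = mean activation of the triplicate above a set limit carried over from the primary screen, none filed active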
# Active calls of the source: *; . = not tested or not shown.
SMILES,hgDAF12 agonist,ssDAF12 agonist,DAX1 inh-1,hcDAF-12 act,DAX1 inh-2,LXR ag,hcDAF12 ag,hgDAF12 ag,LXRb DAF12 ctr
O=C(Nc1ccccc1)c1cc2ccccc2o1,19*,1.9*,3,13*,-1,2,17*,22*,1
Cc1ccc(CNc2ccc3c(c2)nc(C)n3C)cc1,16*,1.3*,3,16*,2,1,6.4*,17*,1
CCC(C(N)=NCCc1ccc(OC)c(OC)c1)c1ccccc1 (stereo unspecified),-1,-1,0,4,0,.,.,.,.
CC(C)n1cnc2cc(NCc3nc4ccccc4n3C)ccc21,14*,-1,2,6.7*,1,1,6.1*,11*,1
Cc1ccc(/C(=N/Nc2ncnc3ccccc23)C(=O)O)cc1,18*,1.9*,3.7*,17*,3,0,6.3*,12*,0
Cc1cccc(N2CCN(c3nnc(C(F)(F)F)s3)CC2)c1,2,-2,0,-3,0,.,.,.,.
CCOC(=O)c1[nH]c2ccccc2c1NC(=O)NC(C)C,0,0,0,4,3,.,.,.,.
O=S1(=O)c2c(NCc3ccco3)cccc2Oc2ccccc2CN1Cc1cn(Cc2ccc(C(F)(F)F)cc2)nn1,-2,-1,1,-2,.,.,.,.,.
COc1cc(-c2cc(NC=O)c3ncc(-c4ccc(C(C)=O)cc4)n3c2)cc(OC)c1OC,-4,-2,-4,-3,.,.,.,.,.
CC1C(=O)N2CCCc3cc(NS(=O)(=O)c4ccccc4)cc1c32 (stereo unspecified),-1,-1,0,0,1,.,.,.,.
COCc1nnc(NC(=O)COc2ccc3c(c2)OCO3)s1,1,-1,0,4,1,.,.,.,.
Cc1c(C(=O)O/N=C(\N)c2ccccn2)cccc1[N+](=O)[O-],17*,3.0*,2,16*,2,1,10*,20*,1
COC1OC(CO)C(O)C(O)C1O (stereo unspecified),-2,-2,0,-1,1,.,.,.,.
Cn1c(O)c(N=NC(=O)c2ccco2)c2ccccc21,19*,1.3*,4.2*,12*,1,1,14*,22*,1
Cc1cc(O)ccc1N/C=C/c1onc(C)c1[N+](=O)[O-],17*,0.9*,2,7.9*,1,1,6.2*,15*,1
Cc1c[nH]c2cccc(-c3cccc4ccccc34)c12,2,-1,1,0,.,.,.,.,.
Brc1ccc(-n2cnc(-c3ccccc3)c2)cc1,20*,0,3,7.2*,5.4*,1,3,20*,1
CCOC(=O)c1sc(=NC(=O)c2ccco2)n(C)c1C,14*,1,1,9.0*,1,1,11*,14*,0
CNC(=O)N/N=C(\N)c1ccccn1,0,-1,0,-2,-1,.,.,.,.
Cc1ccccc1C(=O)NC(=S)Nc1ccccc1N1CCCC1,0,-1,0,1,0,.,.,.,.
Cc1ccc(NC(=O)COC(=O)c2ccc3ncsc3c2)c(C)c1,-3,-2,-1,-2,0,.,.,.,.
COc1ccc2cc(C(=O)N3CCc4ccccc43)[nH]c2c1,19*,1.6*,3,14*,3,2,13*,24*,1
Oc1[nH]c2ccccc2c1C=Nc1ccccc1,21*,1.6*,3,8.3*,13*,1,8.9*,24*,1
CSc1ccc(NC(=O)Nc2cc(C)ccn2)cc1,19*,0.9*,3,7.0*,2,2,9.5*,18*,1
N/C(=N\OC(=O)c1ccccc1)c1cccnc1,8,0,2,1,1,.,.,.,.
SMILES,hgDAF12 agonist,ssDAF12 agonist,DAX1 inh-1,hcDAF-12 act,DAX1 inh-2,LXR ag,hcDAF12 ag,hgDAF12 ag,LXRb DAF12 ctr
O=C(Nc1ccc(Cl)c(Cl)c1)c1ccc2c(c1)OCO2,19*,3.0*,2,9.7*,2,1,7.2*,22*,1
CCOC(=O)/C(=N\Nc1ncnc2ccccc12)c1ccc(C)cc1,21*,2.5*,2,19*,0,2,19*,20*,1
Cc1ccc(CNc2nc3ccccc3n2C)cc1,21*,3.6*,3,16*,3,2,16*,20*,1
CC1=C(C(=O)Nc2ccc(CC(=O)NCc3ccccc3C)cc2)SCCO1,2,0,0,0,0,.,.,.,.
CCOC(=O)N[C@@H](CC(C)C)C(=O)N1CCC[C@H]1C(=O)NCc1ccccc1,-1,-1,1,-2,.,.,.,.,.
Cc1cc2nn(-c3ccc(F)cc3)nc2cc1N,18*,1.4*,4.0*,14*,3,2,16*,24*,1
N#C/C(=C\c1ccc(OCc2ccc(C(=O)O)cc2)cc1)C(=O)N1CCOCC1,19*,1.6*,4,14*,-6,1,7.8*,21*,1
O=C(C1CCCN(S(=O)(=O)c2ccc(Br)s2)C1)N1CCN(Cc2ccccc2)CC1 (stereo unspecified),-2,-2,-3,-2,.,.,.,.,.
O=C(CCCN1C(=O)/C(=C/c2ccccc2)SC1=S)NCCCn1ccnc1,-5,-2,0,-5,0,.,.,.,.
O=C(NCC1(N2CCCCC2)CCCCC1)c1ccc(S(=O)(=O)N2CCCC2)cc1,2,-2,3,0,3,.,.,.,.
O=C1CC(NS(=O)(=O)c2ccccc2F)CN1c1ccc2c(c1)OCCO2 (stereo unspecified),1,-1,1,1,3,.,.,.,.
Clc1ccc(-c2nc3nc4ccccc4nc3n2Cc2ccco2)cc1,14*,1.1*,3,8.4*,3,1,5.8*,7,0
Cc1ccccc1CNC1CCC12CCC(c1ccccc1)CC2 (stereo unspecified),2,-1,.,-1,.,.,.,.,.
O=C(O)COCc1nc2ccccc2s1,1,-1,1,0,2,.,.,.,.
